Most compounds without a hit are left out; they make up all but 2.8% or so of the library.
Pol kappa inh-1: blocks human DNA polymerase kappa activity; Q9UBT6; purified Pol kappa, fluorescent DNA synthesis assay, 10 min; Potency, µM (top dose mostly 107 µM), for the others: at the top dose activity, negative = inhibition, hits mostly inhibitors; 400,000 tested, 0.53% active; further: potency means the concentration at half of the fitted maximal effect; on the % scale 0 is the no-effect control and ±100 the full control effect
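Inhibition of 10 nM Pol kappa is measured by a fluorescent read-out at 0 and 10 min following addition of 50 nM substrate (final), with a 15-min room-temperature compound preincubation.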
Pol eta inh-1: inhibitors of human DNA polymerase eta; 390,000 tested, 1.2% active; recombinant Pol eta, fluorescent DNA replication assay; Potency, µM (top dose mostly 114 µM), without a hit: at the highest dose activity change, negative = inhibition, usual class: inhibitors; Q9Y253; further: potency means the concentration at half of the fitted maximal effect; on the % scale 0 is the no-effect control and ±100 the full control effect
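Pol eta at 10 nM preincubated with compounds 15 min at room temperature; reaction started with fluorescent substrate (50 nM final) and read kinetically at 0 and 10 min.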
PI4K2A block: blocks human PI4K2A kinase activity; purified PI4K2A, ADP-Glo luminescence, 1 h; active compounds read low; 420,000 tested, 0.13% active; Q9BTU6; AID 1346378; activity change, negative = inhibition, % at 76.9 µM; in the data active means activity change below about -50%; inconclusive means mostly about -30% to -49%;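 further: -100% = wells without enzyme as full effect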
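PI4K2A activity was measured by ADP-Glo luminescence: enzyme (4 ug/mL stock) and phosphatidylinositol (1.2 mM stock) in Tris pH 7.5/MgCl2/EGTA/Triton X-100 buffer were reacted with ATP (300 microM stock) for one hour at ambient temperature.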
PI5P4Ka inh: PI5P4K alpha (human) kinase inhibition; PI5P4Kalpha enzyme, ADP-Glo luminescence, 60 min; active compounds read low; max response, %; 330,000 tested, 1.2% active; AID 652105; active means max response of -50% or lower; inconclusive means between -30% and -50%; inactive means -30% or higher; further: value at the top dose of about 77 µM; on the % scale 0 is the no-effect control and ±100 the full control effect
Target sequence (P48426 whole entry, looked up): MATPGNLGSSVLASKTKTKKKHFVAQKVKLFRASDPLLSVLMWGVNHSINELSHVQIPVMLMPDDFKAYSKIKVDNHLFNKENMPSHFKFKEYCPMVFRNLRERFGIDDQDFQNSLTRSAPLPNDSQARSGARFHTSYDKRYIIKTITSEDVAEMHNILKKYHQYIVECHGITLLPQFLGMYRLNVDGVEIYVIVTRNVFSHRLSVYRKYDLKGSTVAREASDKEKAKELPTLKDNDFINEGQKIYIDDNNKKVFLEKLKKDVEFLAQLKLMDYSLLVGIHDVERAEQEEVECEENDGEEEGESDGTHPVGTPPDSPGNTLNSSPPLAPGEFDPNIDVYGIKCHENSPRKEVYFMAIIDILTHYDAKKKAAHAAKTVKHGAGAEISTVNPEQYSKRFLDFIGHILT
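Compounds were pin-transferred onto PI5P4Kalpha and substrate in HEPES pH 7.4 buffer with EGTA, CHAPS and 5% DMSO. ATP (5 microM final) started the reaction, which ran 60 minutes at room temperature before ADP-Glo detection.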
Pol iota inh: inhibitors of human DNA polymerase iota; Q9UNA4; Pol iota fluorescent replication assay, 10 min; Potency, µM (highest dose often 115 µM), without a hit: at the highest dose activity, negative = inhibition, actives largely listed as inhibitors; 390,000 tested, 1% active; further: potency means the concentration at half of the fitted maximal effect
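Fluorescent replication assay read twice, at 0 min and 10 min after adding 50 nM (final) substrate. Enzyme (10 nM) and compounds were first incubated 15 min at room temperature; enzyme-free buffer wells were negative controls.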
Pol beta inh: blocks human DNA polymerase beta activity; Pol beta primer extension/strand displacement, fluorescence kinetic; P06746; Potency, µM (titrated, usually from 114 µM), without a hit: at the top dose activity change, negative = inhibition, hits mostly inhibitors; 340,000 tested, 1.3% active; AID 485314; further: potency means the concentration at half of the fitted maximal effect; on the % scale 0 is the no-effect control and ±100 the full control effect
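Preincubation: enzyme (10 nM) with compound, 15 min, RT. Reaction: substrate added to 50 nM final. Reads: 0 and 10 min. Analysis: normalized, Hill fit.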
PGK validate: TbPGK inhibition, hit validation | shares compounds with Pol kappa inh-1 | TbPGK coupled GAPDH assay, Kinase-Glo luminescence | Potency, µM (highest dose often 57.5 µM), for the others: top-dose activity change, negative = inhibition, hits mostly inhibitors | 500 tested, 79% active | AID 686980; further: potency means the concentration at half of the fitted maximal effect; on the % scale 0 is the no-effect control and ±100 the full control effect; nearly all actives have a fitted effect of over 65% in size
POLI cherry-pick: Inhibitors of human DNA polymerase iota, confirmation; shares compounds with Pol kappa inh-1; Pol iota primer extension, TAMRA/BHQ fluorescence; Potency, µM, actives largely listed as inhibitors; 1,500 tested, 77% active; AID 720496; further: potency means the concentration at half of the fitted maximal effect
GALK confirm: galactokinase (human) inhibition, confirmation; shares compounds with Pol eta inh-1; 150 tested, 70% active; AID 2015; Potency, µM (doses to about 115 µM), without a hit: top-dose activity, negative = inhibition, hits mostly inhibitors; purified GALK, Kinase-Glo ATP depletion luminescence
Target sequence (P51570 whole entry, looked up): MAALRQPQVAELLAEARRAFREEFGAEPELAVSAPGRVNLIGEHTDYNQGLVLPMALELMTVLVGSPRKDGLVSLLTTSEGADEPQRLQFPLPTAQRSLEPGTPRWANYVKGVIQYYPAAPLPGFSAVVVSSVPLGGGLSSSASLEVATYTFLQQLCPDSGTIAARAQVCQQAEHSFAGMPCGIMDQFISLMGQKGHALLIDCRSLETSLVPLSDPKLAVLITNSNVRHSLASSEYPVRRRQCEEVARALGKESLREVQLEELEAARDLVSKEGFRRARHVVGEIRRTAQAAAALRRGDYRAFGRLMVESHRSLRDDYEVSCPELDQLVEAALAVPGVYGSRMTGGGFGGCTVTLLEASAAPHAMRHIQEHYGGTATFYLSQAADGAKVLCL
Redox cycling: generates H2O2 by redox cycling, flagging GALK artifacts. Potency, µM (titrated, usually from 115 µM), for inactives: at the top dose activity change, negative = H2O2 signal, actives largely listed as inhibitors. AID 2035. shares compounds with Pol eta inh-1. 150 tested, 40% active. Phenol red-HRP H2O2 redox cycling, absorbance 600 nm
HEK293 tox: HEK-293 cytotoxicity, GALK inhibitor secondary; 170 tested, 10% active; HEK-293 viability, ATP luminescence (CellTiter-Glo), 24/48 h; shares compounds with Pol eta inh-1; Potency, µM (highest dose often 46.1 µM), for the others: at the top dose activity change, negative = cytotoxicity, actives largely listed as inhibitors; further: potency means the concentration at half of the fitted maximal effect; on the % scale 0 is the no-effect control and ±100 the full control effect
Pol kappa inh-2: confirmation of human DNA polymerase kappa inhibitors; shares compounds with Pol eta inh-1; purified Pol-kappa, fluorescent strand-displacement substrate; Potency, µM, actives largely listed as inhibitors; 920 tested, 76% active; further: potency means the concentration at half of the fitted maximal effect
Pol eta inh-2: Pol eta (human) inhibition, cherry-pick confirmation; 2,600 tested, 64% active; Pol eta primer extension, TAMRA/BHQ fluorescence, 10 min; shares compounds with Pol eta inh-1; AID 720502; Potency, µM, actives largely listed as inhibitors; further: potency means the concentration at half of the fitted maximal effect
* = called active by the depositor; ? = inconclusive; . = no result shown; ! = repeats disagree; [ ] = remark or other dose. Unless noted, the call rests on the fitted dose curve; in most records, active means well fitted curve in the direction sought with a large enough effect; inconclusive means small, poorly fitted or top-dose-only effect, or another doubt; inactive means no such curve, though single readings can be large; an effect the other way counts as inactive or inconclusive.

SMILES | Pol kappa inh-1 | Pol eta inh-1 | PI4K2A block | PI5P4Ka inh | Pol iota inh | Pol beta inh | POLI cherry-pick | Pol eta inh-2 | others
CCOc1ccc2[nH]c(=O)c(C(c3nnnn3Cc3ccco3)N3CCN(C)CC3)cc2c1 (stereo not drawn) | 9% | -20% | 0 | 1 | 68% | 2% | . | . | GALK confirm=-6%;Redox cycling=3%;HEK293 tox=0%
COc1ccc(NC(=O)CSc2ncnc3sc(C)cc23)cc1 | -13% | -13% | 7 | 0 | 46% | 29% | . | .
Cc1ccc(-n2c(SCCC(C)C)nc3sc4c(c3c2=O)CC(C)(C)OC4)cc1 | -4% | -4% | 0 | . | 8% | 32% | . | .
Oc1ccc(CNc2cccnc2)c2cccnc12 | . | . | -10 | . | . | . | ? | .
CCC(C(=O)Nc1ccccc1C(=O)OC)n1c(C)c2cnn(-c3ccccc3)c(=O)c2c1C (stereo not drawn) | -2% | -13% | -3 | . | ? | 25% | . | .
COC(=O)c1cccc(N2C(=O)C[C@](Sc3ccc(OC)cc3)(C(=O)N3CCOCC3)[C@H]2c2ccc(OC)cc2)c1 | . | . | -3 | . | . | . | . | .
COc1ccc2c(c1)c(=O)oc1cc(OCC(=O)N3CCc4ccccc4C3)ccc12 | ? | 89µM* | -12 | . | ? | 11µM* | 34* | 76* | PGK validate=3.3µM*;Pol kappa inh-2=8.4*
C=C1c2cccc(O)c2C(O)=C2C(=O)[C@]3(O)C(O)=C(C(N)=O)C(=O)[C@@H](N(C)C)[C@@H]3[C@@H](O)[C@H]12 | 6.3µM* | 32µM* | ? | -58* | 2.8µM* | 11µM* | 7.5* | 13* | Pol kappa inh-2=3.8*
Nc1nc(Sc2ccc([N+](=O)[O-])c3nonc23)c2[nH]cnc2n1 | 18µM* | ? | -52* | -84* | 3.2µM* | . | 21* | 30* | PGK validate=18µM*;Pol kappa inh-2=15*
C/C(=N\NC(=O)c1c[nH]c2ccccc12)c1ccccn1 | -21% | -11% | 0 | 4 | 73% | -2% | . | .
Cc1nnc(SCC2=C(C(=O)O)N3C(=O)C(NC(=O)Cn4nc(C(F)F)cc4C)C3SC2)s1 (stereo not drawn) | ? | 8.9µM* | -8 | -5 | 16µM* | ? | . | 27* | PGK validate=?
O=C1/C(=C\c2cc(Cl)c(O)c(Cl)c2)SC(=S)N1Cc1ccccc1 | -28% | 50µM* | 3 | -102* | 10µM* | ? | 84* | . | GALK confirm=27µM*;Redox cycling=5%;HEK293 tox=?
Cc1ccc(NC(=O)CN2C(=O)N/C(=C\c3cccn3-c3cccc(C(=O)O)c3)C2=O)cc1 | 45µM* | 3.5µM* | -5 | -76* | 14µM* | 4µM* | 19* | 27* | PGK validate=15µM*;Pol kappa inh-2=42*
Cc1ccc(NC(=O)CN2C(=O)N/C(=C\c3cccn3-c3cccc(-c4nn[nH]n4)c3)C2=O)cc1 | . | . | . | . | . | . | 27* | 76* | Pol kappa inh-2=21*
CCc1ccc(NC(=O)Cn2ccn(-c3cccc(Cl)c3)c(=O)c2=O)cc1 | -10% | 0% | 1 | -1 | -26% | 0% | . | .
CC(=O)c1ccc(S(=O)(=O)N2Cc3ccccc3CC2C(=O)O)cc1 (stereo not drawn) | 50µM* | 5µM* | -2 | 0 | ? | 13µM* | 27* | 15*
CCOC(=O)C1=C(C)N(CCCC(=O)O)C(=O)NC1c1ccccc1OS(=O)(=O)c1ccc([N+](=O)[O-])cc1 (stereo not drawn) | -15% | 2% | 1 | ? | 5% | . | . | .
Cc1c(CCC(=O)O)c(=O)oc2c(C)c3occ(-c4ccc(Br)cc4)c3cc12 | -5% | 18µM* | 1 | -25 | 143% | 43% | 34* | ?
Cc1cc(C)n(Cc2ccc(C(=O)N/N=C/c3ccc(-c4ccc([N+](=O)[O-])cc4)o3)o2)n1 | 25µM* | 6.3µM* | -9 | 0 | 10µM* | 2µM* | 17* | 43*
CC(=O)Nc1cccc(N2C(=O)CC(N3CCC(C(=O)N4CCCCC4)CC3)C2=O)c1 (stereo not drawn) | -8% | -7% | 3 | 2 | 8% | 16% | . | .
O=C(O)CCCCCN1C(=O)/C(=C/c2cn(-c3ccccc3)nc2-c2cccs2)SC1=S | ? | ? | 6 | -9 | ? | . | 34* | . | Pol kappa inh-2=?
O=C(O)c1ccc(/C=C/c2ccc3cccc(O)c3n2)cc1 | -35% | 79µM* | -5 | -24 | ? | ? | 24* | ? | Pol kappa inh-2=19*
O=C(O)CCN1C(=O)/C(=C\c2cccc(Oc3ccccc3)c2)SC1=S | ? | 40µM* | 6 | 0 | 25µM* | ? | ? | 76*
COc1ccc(-c2csc(NC(=O)c3ccccc3NS(=O)(=O)c3ccc(F)c(F)c3)n2)cc1 | ? | ? | -1 | -23 | ? | ? | ? | ? | GALK confirm=38µM*;Redox cycling=5%;HEK293 tox=4µM*;Pol kappa inh-2=?
O=C(NCCc1ccccc1)c1ccc2c(c1)N(Cc1ccc(F)cc1Cl)C(=O)CS2 | -2% | -15% | -4 | . | 25% | 0% | . | .
CCN(CC)c1ccc2c(c1)oc(=O)c1c(Cl)cc(=O)oc12 | ? | 14µM* | ? | -9 | 14µM* | -15% | ? | ?
Cc1ccc(CNc2ccc(O)cc2)cc1 | ? | 28µM* | ? | ? | 3.5µM* | ? | ? | ?
CCc1cccc(NC(=O)c2ccc(CN3C(=O)C(C)=C(c4ccc(OC)cc4)S3(=O)=O)cc2)c1 | -20% | . | -1 | . | -11% | 25% | . | .
COc1cc(/C=C2\SC(c3ccc(C)cc3)=NC2=O)cc(OC)c1OC | -6% | -9% | 8 | . | 7% | 4% | . | .
